The whole screen tested about 370,000 compounds, of which about 4,700 (1.3%) were called active. The sample as a whole holds a higher share of actives than the screen did. Unmarked numbers belong to inactive results.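 The calls were made as follows: active = inhibition above the plate cutoff, the mean of all test compounds on that plate plus 3 SD (cut at about 35% in these data); inactive = the rest.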
Assay: binders of r(CAG) RNA repeats, primary screen, biochemical, fluorescence (AID 651821);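 also: 0% = DMSO alone and 100% = 100 µM mitoxantrone as full dye displacement; higher means more dye released from RNA so lower well fluorescence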
Settings: r(CAG) RNA repeat, TO-PRO-1 dye displacement fluorescence; at 3 µM; active compounds read high
Work on `CCOc1ccc(-n2c(SCC(=O)Nc3cc(C)c(NC(=O)c4ccccc4)cc3OC)nnc2-c2cccs2)cc1` yielded an inhibition of 10.2%.
With `O=C(CSc1nnc(-c2ccccn2)n1-c1ccccc1)Nc1ccc2c(c1)OCO2` the inhibition was 1.36%.
For `Cc1ccc(-n2c(SCC(=O)Nc3ccc4c(c3)OCO4)nnc2-c2ccccn2)cc1`, the inhibition was -1.61%.
In the case of `Cc1cc(C(=O)NNC(=O)c2cccc(S(=O)(=O)N3CCOCC3)c2)c2ccccc2n1`, the inhibition is reported as 0.6%.
Compound `O=C(CCC1CCCN(Cc2ccc(O)c(Cl)c2)C1)NCc1ccccc1F` (stereo not drawn) has an inhibition of -2.68%.
In the case of `COC(=O)CSc1ncnc2c1cnn2-c1ccc(C)cc1C`, the inhibition is reported as -5.94%.
For `O=C(c1ccccc1)c1ccc(-c2ccccc2C(=O)NC2CCCCN(Cc3ccc(Cl)cc3)C2=O)cc1` (stereo not drawn), the inhibition was 12.5%.
For `CCc1nnc(NS(=O)(=O)c2ccc(N=Cc3c(C)[nH]n(-c4ccc(C)cc4)c3=O)cc2)s1`, the inhibition was 56.7% (active).
Compound `O=C(NS(=O)(=O)c1cccs1)[C@H]1O[C@@H](n2ccc(=O)[nH]c2=O)[C@H](O)[C@@H]1O` has an inhibition of 1.16%.
For `COC(=O)C1=C(C)N(Cc2ccccc2C(F)(F)F)C(=NCc2ccc(C(F)(F)F)cc2)NC1c1ccc(F)cc1` (stereo not drawn), the inhibition was 1.68%.
With `O=S(=O)(NCCc1ccc(Cl)cc1)c1cccs1` the inhibition was -4.34%.
Compound `Cc1cc2c(nc1C)CCCN2C` has an inhibition of -0.74%.
In the case of `Cc1cc(NS(=O)(=O)c2ccc(NC(=O)CSc3nnc(-c4ccc(C(C)(C)C)cc4)n3Cc3ccco3)cc2)nc(C)n1`, the inhibition is reported as 37% (active).
With `CCN(CC)CCn1c2c(c(SCC(=O)Nc3nc4ccccc4s3)nc1=O)CCCC2` the inhibition was -6.14%.
With `CC1(C(=O)NS(=O)(=O)c2ccc(Cl)cc2)CCN1C(=O)CC1CCCC1` (stereo not drawn) the inhibition was 9.21%.
Compound `COC(=O)[C@]1(Cc2ccccc2)NC=C(C(=O)c2ccccc2)[C@@H]1c1cccc(OC)c1` has an inhibition of 4.57%.
In the case of `Cc1ccccc1-c1ccc2c(c1)O[C@@H](CN(C)Cc1ccc(C(=O)O)cc1)[C@@H](C)CN([C@H](C)CO)S2(=O)=O`, the inhibition is reported as 51.3% (active).
With `COc1ccc(-n2c(SCC(=O)Nc3ccccc3-c3ccccc3)nnc2-c2cccnc2)cc1` the inhibition was 0.96%.
In the case of `Cc1ccc(CSc2nc(-c3ccccc3)c(C#N)c(=O)[nH]2)cc1`, the inhibition is reported as 84.2% (active).
Work on `Cc1cc(C)nc(NS(=O)(=O)c2ccc(N/C=C\C(=O)c3cccs3)cc2)n1` yielded an inhibition of 10.2%.
Work on `COC(=O)[C@H](C(C)C)N(CCCc1cn(Cc2ccccc2)nn1)S(=O)(=O)c1ccc(F)cc1Br` yielded an inhibition of 2.97%.
For `CC(=O)Nc1ccc(C(=O)Nc2nc(-c3cc(C)n(Cc4ccccc4)c3C)cs2)cc1`, the inhibition was 51.7% (active).
Work on `CCCc1nc2c([nH]1)C(c1cccnc1)C(C#N)=C(N)O2` (stereo not drawn) yielded an inhibition of 0.75%.
With `COc1ccc(Cl)cc1-n1c(=S)sc2c(=O)n(-c3ccc(F)cc3)c(SCC(=O)O)nc21` the inhibition was 40.9% (active).
Work on `COc1ccc(Cn2cc(CN3[C@@H](CC(C)C)COc4cc(Br)ccc4S3(=O)=O)nn2)cc1` yielded an inhibition of 2.72%.
Compound `O=C(N/N=C/c1sc(N2CCCCC2)nc1-c1cccs1)c1cccnc1` has an inhibition of 5.88%.
Work on `O=C(N/N=C/c1ccsc1)c1cc(O)cc(O)c1` yielded an inhibition of 9.53%.
With `COc1cccc(CNC(=O)[C@H]2CCCN2C(=O)[C@H]2CCCN2C(=O)C2CCCCC2)c1` the inhibition was 1.57%.
Work on `CC(=O)N1C[C@@H](CO)[C@@H](N(C)C(=O)C(C)(C)C)C[C@H]1c1ccccc1Br` yielded an inhibition of -1.82%.
`CC(Oc1ccccc1[N+](=O)[O-])C(=O)N/N=C/c1ccoc1` (stereo not drawn) gave an inhibition of 6.95%.
Work on `NC(=O)CCN1CCN(S(=O)(=O)/C=C/c2ccccc2)CC1` yielded an inhibition of -0.01%.
With `CCOCCCNC(=O)C(NC(=O)Cc1c[nH]c2ccccc12)c1ccc(OC)cc1` (stereo not drawn) the inhibition was -4.93%.
Work on `CC1CCN(C(=O)c2ccccc2NC(=O)Cc2ccccc2)CC1` yielded an inhibition of -6.63%.
For `COc1ccccc1Cc1c(-c2ccc(F)cc2)nc2ccc(C)cn12`, the inhibition was 6.12%.
For `COC[C@@H]1CCCN1c1ccc2c(c1)O[C@H](C)CCN(C1CC1)S2(=O)=O`, the inhibition was 0.67%.
`COc1ccc(C(C(=O)Nc2c(C)cccc2C)N2CCN(c3ccc(C)cc3)CC2)cc1` (stereo not drawn) showed an inhibition of 1.38%.
For `O=C(O)c1ccc(NN=CC2=C(N3CCOCC3)/C(=C/c3ccccc3)CC2)cc1`, the inhibition was 48.1% (active).
Work on `O=C1CC[C@@H](COc2ccc3[nH]cc(-c4ccccc4)c3c2-c2ccccc2)N1` yielded an inhibition of 6.86%.
With `Cc1sc2nc(SCC(=O)c3ccc(O)c(O)c3)n(Cc3ccco3)c(=O)c2c1C` the inhibition was 60.5% (active).
Work on `O=C(NC1CCCCN(Cc2cccc(C(F)(F)F)c2)C1=O)c1ccccc1I` (stereo not drawn) yielded an inhibition of -0.65%.
In the case of `C[C@H](NC(=O)[C@@H]1Cc2ccccc2CN1C(=O)OC(C)(C)C)C(=O)NC1CCCC1`, the inhibition is reported as -7.18%.
With `Cc1cc(NC(=O)COC(=O)/C=C/c2ccc(C)o2)no1` the inhibition was -0.62%.
`COc1cccc(N(C)C(=O)[C@@H](C)[C@@H](O)c2ccc3ccccc3c2)c1` gave an inhibition of -1.62%.
Compound `CCOC(=O)C1C(C)C(C(C)(C)C)N(S(=O)(=O)c2ccc(C)cc2)C1c1ccccc1` (stereo not drawn) has an inhibition of 1.44%.
For `CCOC(=O)c1c(C)nn(-c2ncccc2NC(=O)CCC(=O)O)c1C`, the inhibition was 3.15%.
For `CCCc1ccc(OCC(=O)NNC(=S)NC(=O)c2ccco2)cc1`, the inhibition was 36.2% (active).
Compound `N#Cc1c(NC(=O)C2CCCO2)sc2c1CCCCC2` (stereo not drawn) has an inhibition of -2.89%.
For `CC1(C(=O)NS(=O)(=O)c2ccc3ccccc3c2)CCN1C(=O)C1(c2ccc(Cl)cc2)CCC1` (stereo not drawn), the inhibition was 68.5% (active).
For `COCCNC(=O)Nc1ccc2nc(-c3ccco3)c(-c3ccco3)nc2c1`, the inhibition was 69.7% (active).
`COC(=O)Cc1nnn2c1[C@H](C)[C@@H](OC)c1cc(Br)ccc1-2` gave an inhibition of -0.28%.
`COc1ccc2c(C)c(CCC(=O)NC3CC3)c(=O)oc2c1C` showed an inhibition of -3.01%.
With `O=C(OC12CCCN(C1)/C(=C/c1ccccc1)C2)c1ccco1` (stereo not drawn) the inhibition was 3.14%.
For `CCCc1cc(=O)[nH]c(SCC(=O)Nc2sc3c(c2C#N)CCCC3)n1`, the inhibition was 40.9% (active).
Compound `C/C(=N\NC(=O)c1ccc(NS(=O)(=O)c2cccs2)cc1)c1ccc2ccccc2c1` has an inhibition of 19.2%.
In the case of `CCOc1ccccc1-n1c(SCC(=O)N2CCCC2)nnc1-c1ccoc1C`, the inhibition is reported as -6.11%.
For `N[C@@H](Cc1ccccc1)C(=O)N1CCC[C@@H]1C(=O)N1CCC2CCN(S(=O)(=O)c3ccccc3)CC21` (stereo partly drawn), the inhibition was 0.99%.
In the case of `CCCCNC(=O)C[C@@H]1C[C@@]2(C(=O)OCC)CCC=C2N(Cc2cccc3ccccc23)C1=O`, the inhibition is reported as 1.85%.
In the case of `C=CCn1c(C2CC(=O)N(c3ccc(C)cc3)C2)nc2ccccc21` (stereo not drawn), the inhibition is reported as -6.52%.
Work on `CCc1ccc(-n2c(=S)sc3c(=O)n(-c4ccccc4OC)c(=S)[nH]c32)cc1` yielded an inhibition of 9%.
`CS(=O)(=O)c1ccccc1C(=O)Nc1ccc2sccc2c1` gave an inhibition of 2.53%.
With `Cc1ccc(/C=C/C(=O)Nc2ccc([N+](=O)[O-])c(NC(=O)/C=C/c3ccc(C)o3)c2)o1` the inhibition was 51% (active).
With `COc1ccnc(C(=O)N2CCC(Oc3cccnc3)CC2)c1` the inhibition was 2.96%.
Work on `CCOC(=O)CNC(=O)N(C)[C@H]1C[C@H]2c3[nH]c4c(-c5ccc6c(c5)OCO6)cccc4c3CCN2C(=O)[C@H]1[C@H](C)O` yielded an inhibition of 9.34%.
Work on `O=C(COC(=O)/C=C/c1cccc(Cl)c1)NCc1cccs1` yielded an inhibition of -1.04%.
Work on `COc1ccc(C(=O)C(C)OC(=O)c2cccc(S(=O)(=O)Nc3c(C)n(C)n(-c4ccccc4)c3=O)c2)cc1` (stereo not drawn) yielded an inhibition of 7.06%.
`O=C(NC1CCC1)c1ccc(C#Cc2cccc(F)c2)c[n+]1[O-]` showed an inhibition of 1.31%.
With `Fc1cccc(Cc2c(-c3ccc(Cl)cc3)nc3ccc(Cl)cn23)c1` the inhibition was 20.9%.
In the case of `Cc1ccc(CSc2nc3[nH]ncc3c(=O)[nH]2)cc1`, the inhibition is reported as -3.55%.
With `O=C(CN(c1cc(C(F)(F)F)ccc1Cl)S(=O)(=O)c1ccccc1)NCc1cccnc1` the inhibition was -7.03%.
In the case of `CCOc1ccc(-n2c(O)c(/C=N/Nc3nnc(C)c(=O)[nH]3)c3ccccc3c2=O)cc1`, the inhibition is reported as 47.2% (active).
`O=C(Nc1nc2ccc(Cl)cc2s1)c1cc(-c2ccc(Cl)cc2)nc2ccccc12` showed an inhibition of 7.74%.
For `O=C(O)c1[nH]c2ccccc2c1C(c1cccc(O)c1)c1c(C(=O)O)[nH]c2ccccc12`, the inhibition was 61.1% (active).
`CC(C)N1CCCCC(NC(=O)C(C)(C)C)C1=O` (stereo not drawn) showed an inhibition of 0.73%.
With `NC(c1csc(NC(=O)Nc2cccc(C(F)(F)F)c2)n1)C1CCCCC1` (stereo not drawn) the inhibition was 35.2% (active).
Work on `CC(=O)Nc1ccc(S(=O)(=O)NCCc2ccccc2)cc1` yielded an inhibition of -3.69%.
`O=C(C(=O)N1CCC(CNS(=O)(=O)Cc2ccccc2)CC1)c1cc2ccccc2o1` gave an inhibition of 3.81%.
For `N#Cc1ccccc1OC[C@@H](O)CN1CCC(C(O)(c2ccccc2)c2ccccc2)CC1`, the inhibition was 2.31%.
For `Cc1cc(C(=O)N/N=C/c2ccc(O)c([N+](=O)[O-])c2)c(C)n1-c1ccc(F)cc1`, the inhibition was 40.9% (active).
Compound `O=C(CSc1nnc(-c2ccccc2)n1Cc1ccco1)Nc1ccccc1-c1ccccc1` has an inhibition of 5.56%.
Work on `CCN(C(=O)[C@@H](C1CC1)[C@@H](O)c1ccc2ccccc2c1)c1ccccc1` yielded an inhibition of -1.86%.
For `COCC(=O)Nc1cc(C(=O)OC)cc(C(=O)OC)c1`, the inhibition was -0.01%.
With `CCOC(=O)c1ccc(N/C(=N/S(=O)(=O)c2ccccc2)c2ccccc2)cc1` the inhibition was 0.82%.
Compound `COc1ccc(C2=CN(Cc3ccccc3)C(c3ccc(OC)cc3)CC2=O)cc1` (stereo not drawn) has an inhibition of 2.54%.

From PubChem BioAssay AID651821 (The Scripps Research Institute Molecular Screening Center, 2012)
